Experimental data from the supplement of paper PMC10849652.
Of roughly 8,800 targets only a part is listed; those with a hit were picked by preference. About 0.5% of all pairs of compound and target were hits. A number with no mark means an inactive call.

Assays:
Assay in all cases: log2 fold change, soluble protein after heating vs DMSO (PISA); higher = thermal stabilisation; K562 lysate, 10 uM; active = over 0.2 and 3.5 SD of the protein, either way, in both replicates (recomputed)
lapatinib = compound: CS(=O)(=O)CCNCc1ccc(-c2ccc3ncnc(Nc4ccc(OCc5cccc(F)c5)c(Cl)c4)c3c2)o1 [lapatinib]
How it was run: (§1)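 To prepare the extract, K562 pellets were dounce-homogenised in PBS pH 7.4 with 1 mM MgCl2, giving crude material at 1 mg/mL protein. This was treated with 10 μM compound for 30 min, then heated in aliquots for 3 min over 48°C-58°C before pooling and addition of NP-40 to 0.5% at 4°C. Centrifugation at 21,000xg for 90 min left soluble protein in the supernatant, which TMTpro 16plex LC-MS/MS quantified with equalised channel sums. Results are log-two fold changes in thermal stability compared with solvent controls, from duplicates.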

pictilisib = compound: CS(=O)(=O)N1CCN(Cc2cc3nc(-c4cccc5[nH]ncc45)nc(N4CCOCC4)c3s2)CC1 [pictilisib]
How it was run: as §1

crizotinib = compound: C[C@@H](Oc1cc(-c2cnn(C3CCNCC3)c2)cnc1N)c1c(Cl)ccc(F)c1Cl [crizotinib]
How it was run: as §1

[1] = compound: C[C@H](C1=CC=C(C=C1)C(=O)NC2=C3C=CNC3=NC=C2)N
How it was run: as §1

duvelisib = compound: C[C@H](Nc1ncnc2nc[nH]c12)c1cc2cccc(Cl)c2c(=O)n1-c1ccccc1 [duvelisib]
How it was run: as §1

gandotinib = compound: Cc1cc(Nc2cc(CN3CCOCC3)c3nc(C)c(Cc4ccc(Cl)cc4F)n3n2)n[nH]1 [gandotinib]
How it was run: as §1

tozasertib = compound: Cc1cc(Nc2cc(N3CCN(C)CC3)nc(Sc3ccc(NC(=O)C4CC4)cc3)n2)n[nH]1 [tozasertib]
How it was run: as §1

doramapimod = compound: Cc1ccc(-n2nc(C(C)(C)C)cc2NC(=O)Nc2ccc(OCCN3CCOCC3)c3ccccc23)cc1 [doramapimod]
How it was run: as §1

bafetinib = compound: Cc1ccc(NC(=O)c2ccc(CN3CC[C@H](N(C)C)C3)c(C(F)(F)F)c2)cc1Nc1nccc(-c2cncnc2)n1 [bafetinib]
How it was run: as §1

[2] = compound: Cc1cccc(CC(=O)N2CCc3c2ccc(-c2cn(C)c4ncnc(N)c24)c3F)n1
How it was run: as §1

Sequence of UniProt P31323 (P31323 whole entry, looked up): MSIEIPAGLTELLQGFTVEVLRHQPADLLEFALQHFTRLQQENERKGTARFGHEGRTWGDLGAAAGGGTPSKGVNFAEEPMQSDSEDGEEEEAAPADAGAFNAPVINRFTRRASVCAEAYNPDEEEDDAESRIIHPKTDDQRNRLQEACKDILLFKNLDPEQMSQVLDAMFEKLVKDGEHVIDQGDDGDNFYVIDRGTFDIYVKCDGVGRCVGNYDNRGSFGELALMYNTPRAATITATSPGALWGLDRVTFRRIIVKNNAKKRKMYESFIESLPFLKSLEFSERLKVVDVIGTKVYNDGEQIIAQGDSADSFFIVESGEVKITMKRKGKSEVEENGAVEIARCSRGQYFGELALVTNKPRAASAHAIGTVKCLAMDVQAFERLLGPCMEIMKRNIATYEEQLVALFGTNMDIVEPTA
Sequence of UniProt Q05397 (Q05397 whole entry, looked up): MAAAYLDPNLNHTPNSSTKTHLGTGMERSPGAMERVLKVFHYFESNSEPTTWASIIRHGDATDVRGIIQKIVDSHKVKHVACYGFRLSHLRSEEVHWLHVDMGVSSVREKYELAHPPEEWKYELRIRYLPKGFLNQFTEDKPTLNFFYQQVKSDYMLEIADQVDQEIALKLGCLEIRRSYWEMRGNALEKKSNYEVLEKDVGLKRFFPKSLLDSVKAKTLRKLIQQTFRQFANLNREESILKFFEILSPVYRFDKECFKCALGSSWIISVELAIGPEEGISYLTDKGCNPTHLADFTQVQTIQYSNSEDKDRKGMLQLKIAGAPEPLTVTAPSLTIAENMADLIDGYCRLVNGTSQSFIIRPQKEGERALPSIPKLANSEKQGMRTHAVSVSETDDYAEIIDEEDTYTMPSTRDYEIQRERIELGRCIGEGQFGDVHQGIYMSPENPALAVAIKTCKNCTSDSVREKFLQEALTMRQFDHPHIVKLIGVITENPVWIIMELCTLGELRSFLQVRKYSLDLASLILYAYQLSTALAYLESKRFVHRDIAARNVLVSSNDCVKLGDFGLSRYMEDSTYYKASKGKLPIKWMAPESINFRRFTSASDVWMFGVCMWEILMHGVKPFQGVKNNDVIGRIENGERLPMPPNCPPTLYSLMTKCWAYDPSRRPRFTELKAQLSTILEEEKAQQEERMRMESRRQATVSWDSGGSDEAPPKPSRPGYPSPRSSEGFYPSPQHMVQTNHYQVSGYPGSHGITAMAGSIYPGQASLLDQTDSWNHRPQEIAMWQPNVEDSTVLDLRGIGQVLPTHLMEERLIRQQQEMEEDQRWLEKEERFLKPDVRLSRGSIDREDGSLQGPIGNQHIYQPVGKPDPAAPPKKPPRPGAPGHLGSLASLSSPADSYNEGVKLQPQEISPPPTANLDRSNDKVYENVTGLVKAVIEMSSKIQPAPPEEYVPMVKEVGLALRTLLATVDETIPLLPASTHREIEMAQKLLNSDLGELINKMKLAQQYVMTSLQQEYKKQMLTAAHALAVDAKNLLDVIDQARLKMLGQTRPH
Sequence of UniProt O15530 (O15530 whole entry, looked up): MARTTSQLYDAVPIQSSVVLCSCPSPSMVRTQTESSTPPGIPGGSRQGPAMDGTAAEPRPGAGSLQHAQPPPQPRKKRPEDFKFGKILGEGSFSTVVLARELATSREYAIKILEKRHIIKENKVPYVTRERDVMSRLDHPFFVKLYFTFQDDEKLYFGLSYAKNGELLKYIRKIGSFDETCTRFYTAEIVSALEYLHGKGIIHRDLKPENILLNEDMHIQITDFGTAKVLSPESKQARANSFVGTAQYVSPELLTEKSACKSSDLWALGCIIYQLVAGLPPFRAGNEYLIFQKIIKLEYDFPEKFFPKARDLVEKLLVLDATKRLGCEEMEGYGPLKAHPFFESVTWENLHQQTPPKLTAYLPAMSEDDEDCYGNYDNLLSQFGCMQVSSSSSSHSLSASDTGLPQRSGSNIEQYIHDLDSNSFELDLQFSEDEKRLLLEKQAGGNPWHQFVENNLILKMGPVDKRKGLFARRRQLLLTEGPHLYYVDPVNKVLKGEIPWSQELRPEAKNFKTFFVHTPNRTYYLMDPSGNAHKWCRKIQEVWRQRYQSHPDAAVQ
Sequence of UniProt Q13362 (Q13362 whole entry, looked up): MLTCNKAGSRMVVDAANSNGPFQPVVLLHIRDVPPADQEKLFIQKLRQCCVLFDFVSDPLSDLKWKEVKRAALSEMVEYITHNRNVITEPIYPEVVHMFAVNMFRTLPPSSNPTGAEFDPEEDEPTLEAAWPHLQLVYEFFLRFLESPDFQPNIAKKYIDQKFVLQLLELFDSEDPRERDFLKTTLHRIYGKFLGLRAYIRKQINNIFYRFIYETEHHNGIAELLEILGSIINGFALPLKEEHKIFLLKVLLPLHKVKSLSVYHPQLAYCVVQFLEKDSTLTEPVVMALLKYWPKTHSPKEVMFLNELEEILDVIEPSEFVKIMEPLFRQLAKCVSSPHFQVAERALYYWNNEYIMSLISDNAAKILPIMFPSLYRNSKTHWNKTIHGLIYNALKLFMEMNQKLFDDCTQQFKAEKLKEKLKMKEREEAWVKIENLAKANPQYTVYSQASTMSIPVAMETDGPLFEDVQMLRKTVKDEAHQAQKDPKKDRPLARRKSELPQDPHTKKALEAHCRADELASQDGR
Sequence of UniProt P49643 (P49643 whole entry, looked up): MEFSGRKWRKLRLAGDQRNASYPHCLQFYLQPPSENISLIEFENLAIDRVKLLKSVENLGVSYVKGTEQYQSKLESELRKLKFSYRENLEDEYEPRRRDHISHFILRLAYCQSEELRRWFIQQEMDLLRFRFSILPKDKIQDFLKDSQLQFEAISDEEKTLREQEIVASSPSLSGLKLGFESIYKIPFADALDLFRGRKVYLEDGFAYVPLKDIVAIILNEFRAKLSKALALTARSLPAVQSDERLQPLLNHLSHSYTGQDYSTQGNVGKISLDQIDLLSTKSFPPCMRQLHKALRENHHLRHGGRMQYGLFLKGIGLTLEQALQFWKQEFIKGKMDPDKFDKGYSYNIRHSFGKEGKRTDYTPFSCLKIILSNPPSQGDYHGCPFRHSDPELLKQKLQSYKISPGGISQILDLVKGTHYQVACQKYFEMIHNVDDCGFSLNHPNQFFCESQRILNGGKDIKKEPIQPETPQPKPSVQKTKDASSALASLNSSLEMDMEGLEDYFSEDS
Sequence of UniProt Q8TD55 (Q8TD55 whole entry, looked up): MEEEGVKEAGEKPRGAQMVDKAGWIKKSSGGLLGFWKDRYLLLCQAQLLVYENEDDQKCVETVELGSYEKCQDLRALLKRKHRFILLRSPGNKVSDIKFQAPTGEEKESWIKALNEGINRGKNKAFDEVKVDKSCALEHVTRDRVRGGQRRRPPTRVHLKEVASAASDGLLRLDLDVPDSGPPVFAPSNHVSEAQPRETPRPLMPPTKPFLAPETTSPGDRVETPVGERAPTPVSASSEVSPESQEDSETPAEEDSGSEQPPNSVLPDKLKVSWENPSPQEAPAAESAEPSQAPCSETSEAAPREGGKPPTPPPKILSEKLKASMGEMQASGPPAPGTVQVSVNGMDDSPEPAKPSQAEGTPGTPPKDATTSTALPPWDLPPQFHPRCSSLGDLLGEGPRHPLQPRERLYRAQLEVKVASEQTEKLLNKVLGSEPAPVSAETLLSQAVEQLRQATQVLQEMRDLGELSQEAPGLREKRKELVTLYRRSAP
Sequence of UniProt P09884 (P09884 whole entry, looked up): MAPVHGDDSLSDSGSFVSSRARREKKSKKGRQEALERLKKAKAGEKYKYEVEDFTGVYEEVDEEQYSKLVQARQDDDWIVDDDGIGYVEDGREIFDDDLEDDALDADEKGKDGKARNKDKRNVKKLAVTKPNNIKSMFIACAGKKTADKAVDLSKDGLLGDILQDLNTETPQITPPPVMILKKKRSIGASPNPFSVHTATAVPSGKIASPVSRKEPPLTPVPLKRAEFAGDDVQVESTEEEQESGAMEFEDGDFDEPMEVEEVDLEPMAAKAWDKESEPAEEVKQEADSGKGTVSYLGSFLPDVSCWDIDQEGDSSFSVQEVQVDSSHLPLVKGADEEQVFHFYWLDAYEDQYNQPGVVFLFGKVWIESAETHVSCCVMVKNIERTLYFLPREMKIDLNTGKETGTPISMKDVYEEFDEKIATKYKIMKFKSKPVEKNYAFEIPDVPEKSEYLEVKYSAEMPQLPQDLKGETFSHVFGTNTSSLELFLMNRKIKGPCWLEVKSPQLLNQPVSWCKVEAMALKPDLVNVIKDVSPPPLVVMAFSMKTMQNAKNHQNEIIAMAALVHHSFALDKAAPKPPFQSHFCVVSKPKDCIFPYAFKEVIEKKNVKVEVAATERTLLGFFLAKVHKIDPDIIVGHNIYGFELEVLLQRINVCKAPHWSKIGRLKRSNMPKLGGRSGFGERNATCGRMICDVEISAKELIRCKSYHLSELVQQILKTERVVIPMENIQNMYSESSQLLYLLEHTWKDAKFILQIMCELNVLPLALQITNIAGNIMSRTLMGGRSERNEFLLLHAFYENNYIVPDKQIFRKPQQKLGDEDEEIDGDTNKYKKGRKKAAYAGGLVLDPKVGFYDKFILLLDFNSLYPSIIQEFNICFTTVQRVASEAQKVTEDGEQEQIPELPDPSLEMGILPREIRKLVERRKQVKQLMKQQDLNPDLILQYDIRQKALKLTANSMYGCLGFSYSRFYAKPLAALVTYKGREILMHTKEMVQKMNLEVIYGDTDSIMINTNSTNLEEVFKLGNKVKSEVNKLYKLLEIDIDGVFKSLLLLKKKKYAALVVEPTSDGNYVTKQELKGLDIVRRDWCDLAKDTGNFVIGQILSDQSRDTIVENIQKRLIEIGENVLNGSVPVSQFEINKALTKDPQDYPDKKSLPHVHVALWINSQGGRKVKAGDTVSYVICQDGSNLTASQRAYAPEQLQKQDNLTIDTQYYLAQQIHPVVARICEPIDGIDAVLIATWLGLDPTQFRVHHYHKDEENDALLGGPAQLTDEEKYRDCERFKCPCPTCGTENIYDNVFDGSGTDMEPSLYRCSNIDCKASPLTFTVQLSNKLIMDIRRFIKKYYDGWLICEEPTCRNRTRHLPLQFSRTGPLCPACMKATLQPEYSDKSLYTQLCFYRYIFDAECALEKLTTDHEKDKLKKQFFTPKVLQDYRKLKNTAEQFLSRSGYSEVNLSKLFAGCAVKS

Target | log2 fold change (lapatinib) | log2 fold change (pictilisib) | log2 fold change (crizotinib) | log2 fold change [1] | log2 fold change (duvelisib) | log2 fold change (gandotinib) | log2 fold change (tozasertib) | log2 fold change (doramapimod) | log2 fold change (bafetinib) | log2 fold change [2]
PRMT8 (UniProt Q9NR22) | -0.011 | 0.004 | -0.037 | -0.256 (active) | 0.012 | 0.071 | 0.008 | -0.001 | -0.112 | 0.168
PRKCSH isoform 2 (UniProt P14314) | 0.132 | 0.072 | -0.016 | -0.622 (active) | 0.174 | 0.293 | 0.092 | 0.136 | 0.055 | 0.24
PRADC1 (UniProt Q9BSG0) | -0.088 | 0.091 | 0.075 | 0.166 | -0.069 | -0.002 | – | -0.041 | -0.149 | -0.087
PI4K2B (UniProt Q8TCG2) | 0.009 | 0.039 | -0.203 | 0.134 | 0.143 | 0.041 | 0.019 | -0.026 | -0.017 | 0.003
PWP1 (UniProt Q13610) | 0.041 | -0.001 | 0.003 | 0.488 (active) | 0.055 | -0.052 | 0 | -0.125 | 0.032 | -0.084
PDXDC1 (UniProt Q6P996) | -0.025 | -0.019 | -0.056 | -0.011 | 0.019 | 0 | 0.01 | 0.007 | -0.128 | 0.062
PTPN6 isoform 4 (UniProt P29350) | -0.227 | -0.058 | 0.02 | -0.038 | -0.013 | -0.28 | 0 | 0.015 | -0.278 | 0.135
PFKFB4 (UniProt Q16877) | -0.008 | -0.061 | -0.034 | -0.027 | 0.011 | -0.044 | -0.012 | 0.009 | -0.003 | 0.039
PEX2 (UniProt P28328) | -0.081 | 0.035 | -0.041 | -0.04 | -0.031 | 0.096 | – | -0.151 | -0.218 | 0.149
PRIM2 (UniProt P49643) | 0.045 | -0.025 | -0.017 | 0.007 | -0.002 | -0.056 | -0.04 | 0.028 | -0.1 | 0.004
PPP2CA (UniProt P67775) | -0.028 | -0.001 | 0.159 | 0.051 | -0.024 | -0.022 | -0.116 | -0.049 | 0.053 | 0.03
PRG4 (UniProt Q92954) | -0.097 | -0.408 | -0.118 | -1.36 (active) | 0.042 | 0.051 | – | 0.201 | -0.238 | 0.278
PRKDC (UniProt P78527) | -0.032 | 0.155 | -0.026 | -0.088 | 0.298 | 0.132 | -0.03 | -0.038 | -0.146 | -0.074
PLEKHO2 (UniProt Q8TD55) | 0.045 | 0.184 | 0.057 | 0.039 | 0.062 | -0.018 | -0.137 | 0.005 | -0.193 | 0.07
PHKA2 (UniProt P46019) | -0.085 | -0.042 | 0.048 | 0.022 | -0.01 | -0.035 | -0.015 | 0.013 | -0.109 | -0.012
PTK2 (UniProt Q05397) | -0.116 | 0.038 | 0.414 | 0.007 | -0.076 | 0.396 | 0.026 | – | -0.008 | -0.117
PTGES2 (UniProt Q9H7Z7) | 0.637 (active) | 0.153 | -0.052 | -0.013 | 0.029 | 0.236 | 0.329 | 0.341 | 0.176 | 0.009
PRKAR2B (UniProt P31323) | 0.013 | -0.059 | -0.007 | -0.011 | 0 | -0.31 (active) | 0.038 | 0.017 | -0.02 | 0.001

Target | log2 fold change (lapatinib) | log2 fold change (pictilisib) | log2 fold change (crizotinib) | log2 fold change [1] | log2 fold change (duvelisib) | log2 fold change (gandotinib) | log2 fold change (tozasertib) | log2 fold change (doramapimod) | log2 fold change (bafetinib) | log2 fold change [2]
PRAME (UniProt P78395) | -0.012 | -0.008 | -0.08 | -0.015 | 0.005 | -0.037 | -0.013 | 0.007 | -0.062 | 0.056
PSMB9 (UniProt P28065) | -0.093 | 0.028 | -0.098 | -0.033 | 0.01 | 0.013 | -0.087 | -0.033 | -0.25 | 0.022
PRKRA (UniProt O75569) | 0.01 | -0.003 | -0.021 | -0.017 | 0 | -0.094 | -0.005 | -0.01 | -0.003 | 0.032
PIP4K2A (UniProt P48426) | -0.04 | 0.032 | 0.019 | -0.089 | 0.05 | 0.109 | 0.014 | -0.035 | 0.301 (active) | 0.005
PIR (UniProt O00625) | 0.017 | -0.05 | 0.019 | 0.099 | -0.035 | -0.058 | -0.008 | -0.021 | 0.008 | -0.006
PCBP2 isoform 8 (UniProt Q15366) | 0.022 | -0.013 | 0.001 | 0.013 | 0.04 | 0.029 | -0.026 | -0.092 | 0.082 | 0.036
PFN1 (UniProt P07737) | 0.01 | -0.003 | 0.016 | -0.006 | 0.009 | 0.007 | -0.004 | 0.007 | 0 | 0.007
PPP2R5B (UniProt Q15173) | -0.089 | -0.064 | 0.075 | -0.017 | 0.021 | -0.168 | 0.04 | 0.005 | 0.054 | -0.036
PPIE (UniProt Q9UNP9) | 0.03 | 0 | -0.02 | -0.234 | 0.006 | 0.144 | 0.014 | 0.062 | 0.009 | 0.102
PLXNB2 (UniProt O15031) | -0.033 | -0.068 | -0.014 | -0.019 | 0.031 | -0.046 | 0.027 | -0.044 | -0.004 | 0.031
PCBP3 (UniProt P57721) | -0.031 | -0.035 | 0.002 | -0.067 | -0.014 | 0.028 | 0.001 | 0.014 | -0.03 | 0.026
POLA1 (UniProt P09884) | -0.022 | -0.044 | -0.03 | -0.011 | 0.009 | -0.016 | 0.003 | 0.01 | -0.057 | 0.004
PPFIA2 (UniProt O75334) | -0.014 | 0.031 | -0.212 | -0.244 (active) | 0.001 | 0.139 | -0.028 | 0.023 | 0.019 | 0.147
PCBD2 (UniProt Q9H0N5) | -0.014 | -0.009 | -0.051 | -0.228 (active) | 0.028 | 0.141 | 0.031 | 0.008 | -0.063 | 0.096
PDPK1 (UniProt O15530) | -0.04 | -0.051 | 0.03 | 0.262 | -0.039 | 0.092 | -0.029 | -0.012 | -0.021 | -0.211
PPP1R8 (UniProt Q12972) | 0.025 | -0.008 | 0.021 | -0.236 | -0.035 | 0.108 | -0.014 | -0.011 | -0.01 | 0.091
PPP2R5C isoform 4 (UniProt Q13362) | -0.05 | 0 | 0.015 | -0.051 | 0.213 | -0.034 | 0.025 | -0.11 | -0.077 | 0.055
